Experimental data published in the supplement of paper PMC3342239.
Counter-ions that a name gives are not always drawn.

Each compound was assayed on Saccharomyces cerevisiae (assay: fraction of cells in G1 phase (DNA content, flow cytometry); higher = more cells with unreplicated DNA (G1 delay)). Conditions: temperature: 30 C; YPD; JTY2953 pdr5 snq2 (sensitized); drug added to: cultures diluted from stationary phase; 6-7 h.
Summary of the method: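 Yeast (S. cerevisiae) in YPD at 30°C was treated with library drugs, and cells were then fixed in ethanol, stained with SYTOX Green and counted by flow cytometry over 10,000 events. Sensitized JTY2953 diluted 1∶200 from an overnight culture got a final 20 µg/ml and was fixed 6–7 h later; other runs dosed dividing JTY2953 (fixed at 6 h) or BY4741 (fixed at 4.33 h). G1 fraction means the Dean-Jett-Fox G1 peak area relative to the G1 and G2/M areas together.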

Row | Compound | fraction of cells in G1 phase
1 | COC(=O)C1=C(C)NC(C)=C(C(=O)OCCN2CCN(C(c3ccccc3)c3ccccc3)CC2)C1c1cccc([N+](=O)[O-])c1 (stereo not drawn) [Manidipine] (32.7484 µM) | 0.554
2 | Nc1nc(Cl)nc2c1ncn2[C@@H]1O[C@H](CO)[C@@H](O)[C@@H]1F [Clofarabine] (65.8583 µM) | 0.465
3 | CCCc1cc(C(N)=S)ccn1 [Prothionamide] (110.943 µM) | 0.482
4 | CC(C(=O)O)c1cccc(C(=O)c2ccccc2)c1 (stereo not drawn) [Ketoprofen] (78.6509 µM) | 0.502
5 | C[C@@H]1C(=O)O[C@H]2C[C@@]34[C@H]5C[C@@H](C(C)(C)C)[C@]36[C@@H](OC(=O)[C@@H]6O)O[C@@]4(C(=O)O5)[C@]21O [Ginkgolide a] (48.9705 µM) | 0.512
6 | CN(C)c1nc(N(C)C)nc(N(C)C)n1 [Altretamine] (95.1095 µM) | 0.49
7 | C=C1C[C@H]2[C@@H]3C=C(C)C4=CC(=O)CC[C@]4(C)[C@H]3CC[C@]2(C)[C@@]1(OC(C)=O)C(C)=O [Melengestrol acetate] (50.4374 µM) | 0.569
8 | C[C@@H](O)[C@@H]1NC(=O)[C@H](CCCCN)NC(=O)[C@@H](Cc2c[nH]c3ccccc23)NC(=O)[C@H](Cc2ccccc2)NC(=O)[C@@H](NC(=O)[C@H](N)Cc2ccccc2)CSSC[C@@H](C(=O)N[C@H](CO)[C@@H](C)O)NC1=O [Octreotide] (19.6221 µM) | 0.478
9 | CC#C[C@]1(O)CC[C@H]2[C@@H]3CCC4=CC(=O)CCC4=C3[C@@H](c3ccc(N(C)C)cc3)C[C@@]21C [Mifepristone] (46.5541 µM) | 0.469
10 | CC(=O)OCC(=O)[C@@]1(O)CC[C@H]2[C@@H]3CCC4=CC(=O)CC[C@]4(C)[C@H]3[C@@H](O)C[C@@]21C [Hydrocortisone 21-acetate] (49.4428 µM) | 0.494
11 | COc1ccccc1OCC(O)CN1CCN(CC(=O)Nc2c(C)cccc2C)CC1 (stereo not drawn) [Ranolazine 2HCl] (46.7783 µM) | 0.445
12 | N=C(N)NC(=O)c1nc(Cl)c(N)nc1N [Amiloride] (75.1597 µM) | 0.516
13 | O=S(=O)(c1cccc2cnccc12)N1CCCNCC1 (54.8998 µM) | 0.529
14 | C=C(c1ccc(C(=O)O)cc1)c1cc2c(cc1C)C(C)(C)CCC2(C)C [Bexarotene] (57.3905 µM) | 0.546
15 | CCCCNC(=O)NS(=O)(=O)c1ccc(C)cc1 [Tolbutamide] (73.9774 µM) | 0.505
16 | CN1CCN2c3ccccc3Cc3ccccc3C2C1 (stereo not drawn) [Mianserin hcl] (75.6505 µM) | 0.471
17 | CC(=O)OCC(=O)NCCCOc1cccc(CN2CCCCC2)c1 [Roxatidine acetate HCl] (57.3977 µM) | 0.461
18 | COc1ccc(/C=C/C(=O)Nc2ccccc2C(=O)O)cc1OC [Tranilast] (61.0986 µM) | 0.546
19 | CO[C@H](C(=O)[C@@H](O)[C@@H](C)O)[C@@H]1Cc2cc3cc(O[C@H]4C[C@@H](O[C@H]5C[C@@H](O)[C@H](O)[C@@H](C)O5)[C@H](O)[C@@H](C)O4)c(C)c(O)c3c(O)c2C(=O)[C@H]1O[C@H]1C[C@@H](O[C@H]2C[C@@H](O[C@H]3C[C@](C)(O)[C@H](O)[C@@H](C)O3)[C@@H](O)[C@@H](C)O2)[C@H](O)[C@@H](C)O1 [Plicamycin] (18.4303 µM) | 0.513

Row | Compound | fraction of cells in G1 phase
20 | CN(C/C=C/C#CC(C)(C)C)Cc1cccc2ccccc12 [Terbinafine HCl] (68.6247 µM) | 0.5
21 | CS(=O)(=O)CCNCc1ccc(-c2ccc3ncnc(Nc4ccc(OCc5cccc(F)c5)c(Cl)c4)c3c2)o1 [Lapatinib] (34.4192 µM) | 0.565
22 | COc1cc2nc(N3CCN(C(=O)C4COc5ccccc5O4)CC3)nc(N)c2cc1OC (stereo not drawn) [Doxazosin mesylate] (44.2981 µM) | 0.442
23 | COc1ccc(C(=O)NCc2cccnc2)cc1C(=O)NCc1cccnc1 [Picotamide] (53.1323 µM) | 0.459
24 | CC(C)C[C@H](NC(=O)[C@@H](Cc1c[nH]c2ccccc12)NC(=O)[C@H](Cc1ccc(O)cc1)NC(=O)[C@H](CO)NC(=O)[C@H](Cc1c[nH]c2ccccc12)NC(=O)[C@H](Cc1c[nH]cn1)NC(=O)[C@@H]1CCC(=O)N1)C(=O)N[C@@H](CCCNC(=N)N)C(=O)N1CCC[C@H]1C(=O)NCC(N)=O [Triptorelin] (15.2499 µM) | 0.468
25 | C[N+]1(C)[C@@H]2CC(OC(=O)C(O)(c3cccs3)c3cccs3)C[C@H]1[C@@H]1O[C@@H]12 (stereo partly drawn) [Tiotropium Br] (42.3349 µM) | 0.481
26 | CO[C@H]1C[C@H](O[C@H]2[C@H](C)[C@@H](O[C@@H]3O[C@H](C)C[C@H](N(C)C)[C@H]3OC(C)=O)[C@@H](C)C[C@@]3(CO3)C(=O)[C@H](C)[C@@H](OC(C)=O)[C@@H](C)[C@@H](C)OC(=O)[C@@H]2C)O[C@@H](C)[C@@H]1OC(C)=O [Troleandomycin] (24.5704 µM) | 0.489
27 | CC1(C)[C@H](C(=O)O)N2C(=O)C[C@H]2S1(=O)=O [Sulbactam] (85.7469 µM) | 0.477
28 | CCN(CC)CC(=O)Nc1c(C)cccc1C [Lidocaine] (73.8552 µM) | 0.499
29 | NCCCC(O)(P(=O)(O)O)P(=O)(O)O [Alendronate] (80.6158 µM) | 0.456
30 | CC(C)[C@H]1CC[C@H](C(=O)N[C@H](Cc2ccccc2)C(=O)O)CC1 [nateglinide] (63.0056 µM) | 0.489
31 | N=C(N)c1ccc(OCCCCCOc2ccc(C(=N)N)cc2)cc1 [Pentamidine] (58.7494 µM) | 0.521
32 | CCc1ccc(CCOc2ccc(CC3SC(=O)NC3=O)cc2)nc1 (stereo not drawn) [Pioglitazone] (56.1093 µM) | 0.477
33 | CC1=C(/C=C/C(C)=C/C=C/C(C)=C/C(=O)O)C(C)(C)CCC1 [Retinoic acid] (66.5679 µM) | 0.524
34 | COC(=O)c1ccccc1O [Methyl salicylate] (131.448 µM) | 0.513
35 | CNCCCC12CCC(c3ccccc31)c1ccccc12 [Maprotiline HCl] (72.0947 µM) | 0.475
36 | O=C1CCC(N2C(=O)c3ccccc3C2=O)C(=O)N1 (stereo not drawn) [Thalidomide] (77.4486 µM) | 0.464
37 | COC(=O)C1=C(C)NC(C)=C(C(=O)OCCN(C)Cc2ccccc2)C1c1cccc([N+](=O)[O-])c1 (stereo not drawn) [Nicardipine] (38.7597 µM) | 0.5
38 | O=C(O)c1cccnc1Nc1cccc(C(F)(F)F)c1 [Niflumic acid] (70.8657 µM) | 0.505
